KDM5B inh: Primary screen for KDM5B Histone Demethylases FDH-coupled qHTS; Lysine-specific demethylase 5B (Homo sapiens), Q9UGL1; KDM5B demethylase, FDH-coupled NADH fluorescence (FDH is formaldehyde dehydrogenase); Potency, µM (doses to about 57.7 µM), hits mostly inhibitors; 220,000 compounds, 2.6% hits; AID 1347165, 2019; active = well fitted inhibition curve with a large enough effect; note: 0% is about no effect; nearly all actives have a fitted effect of over 70% in size
Target sequence (Q9UGL1 whole entry, looked up): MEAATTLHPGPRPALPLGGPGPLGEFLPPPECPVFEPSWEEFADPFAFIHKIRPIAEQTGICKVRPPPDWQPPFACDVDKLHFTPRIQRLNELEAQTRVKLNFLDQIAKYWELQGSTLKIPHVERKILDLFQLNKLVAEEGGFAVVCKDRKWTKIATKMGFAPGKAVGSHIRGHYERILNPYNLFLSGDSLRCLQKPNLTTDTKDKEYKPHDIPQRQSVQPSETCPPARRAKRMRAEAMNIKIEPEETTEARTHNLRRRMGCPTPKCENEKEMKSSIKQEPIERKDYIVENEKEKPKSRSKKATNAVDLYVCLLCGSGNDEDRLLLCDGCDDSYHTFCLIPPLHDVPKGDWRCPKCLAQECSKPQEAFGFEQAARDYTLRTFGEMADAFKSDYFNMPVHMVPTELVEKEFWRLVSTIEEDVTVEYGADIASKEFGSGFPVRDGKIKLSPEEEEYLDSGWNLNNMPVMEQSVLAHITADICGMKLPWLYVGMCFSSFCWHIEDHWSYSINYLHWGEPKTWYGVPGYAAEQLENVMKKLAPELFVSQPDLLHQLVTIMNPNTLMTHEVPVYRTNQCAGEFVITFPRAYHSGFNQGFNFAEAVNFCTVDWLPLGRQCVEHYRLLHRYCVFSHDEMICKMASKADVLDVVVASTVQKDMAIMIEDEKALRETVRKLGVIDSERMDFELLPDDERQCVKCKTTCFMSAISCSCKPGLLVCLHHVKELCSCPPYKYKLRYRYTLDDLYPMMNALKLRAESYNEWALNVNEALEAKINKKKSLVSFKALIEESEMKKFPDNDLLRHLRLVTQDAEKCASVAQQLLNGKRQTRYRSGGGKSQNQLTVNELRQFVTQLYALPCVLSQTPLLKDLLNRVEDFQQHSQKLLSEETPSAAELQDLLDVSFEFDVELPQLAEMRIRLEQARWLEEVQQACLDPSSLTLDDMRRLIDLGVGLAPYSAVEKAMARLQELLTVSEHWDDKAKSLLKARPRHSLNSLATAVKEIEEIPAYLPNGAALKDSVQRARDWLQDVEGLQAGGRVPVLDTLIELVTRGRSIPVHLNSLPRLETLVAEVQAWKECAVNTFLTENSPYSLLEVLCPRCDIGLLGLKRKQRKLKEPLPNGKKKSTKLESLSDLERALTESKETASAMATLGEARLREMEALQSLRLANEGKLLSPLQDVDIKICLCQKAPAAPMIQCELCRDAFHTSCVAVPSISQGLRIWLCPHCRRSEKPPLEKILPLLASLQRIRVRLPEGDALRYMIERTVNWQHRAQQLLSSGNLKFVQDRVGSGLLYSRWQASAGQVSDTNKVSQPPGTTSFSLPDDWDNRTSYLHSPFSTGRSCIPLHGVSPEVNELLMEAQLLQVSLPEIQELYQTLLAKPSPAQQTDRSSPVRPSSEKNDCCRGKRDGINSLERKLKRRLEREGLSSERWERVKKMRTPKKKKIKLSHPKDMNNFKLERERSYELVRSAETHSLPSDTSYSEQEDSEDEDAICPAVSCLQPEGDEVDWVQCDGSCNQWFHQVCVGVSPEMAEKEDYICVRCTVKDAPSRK
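Here, H3K4me3 peptide (12.5 µM in substrate mix) is demethylated by KDM5BΔAP, 200 nM final, after 10 min compound exposure. Formaldehyde product is coupled through FDH (0.25 U/mL in mix) to NADH fluorescence; 30-min ΔRFU feeds dose-response curves.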
The depositor's hits bear a star; i = inactive. Many of the other results were omitted from the sample, so hits are more common in it than they were. Potency is the fitted concentration of half-maximal effect.

SMILES	KDM5B inh
COc1ccc(-c2[nH]nc3ncc(-c4cccnc4)nc23)cc1F	i
COCCn1cnnc1SCC(=O)c1cccc(OC)c1	i
O=C(c1ccsc1)N1CCc2c(nc3cc[nH]n3c2=O)C1	25µM*
CN(C)C[C@@H]1CN(S(C)(=O)=O)C[C@H]1NC(=O)c1ccc(F)c(F)c1	i
OCC1CN(c2ccncn2)CC12CCN(Cc1cccc(F)c1F)CC2 (stereo not drawn)	i
Cc1ccc(C)c(-c2nn(CC(=O)N3CCCCC3)c(=O)c3ccccc23)c1	i
Cn1c(=O)c2c(nc(NCCCc3ccccc3)n2Cc2cccc(Cl)c2)n(C)c1=O	i
C#CCNC(=O)c1nc(-c2ccc(Cl)nc2)c2cnccn12	112µM*
O=C(NCC(O)c1ccc(F)cc1F)c1cnccn1 (stereo not drawn)	i
Cc1nnc(NC(=O)c2cc(-c3ccc(Br)cc3)nc3ccccc23)s1	i
COc1ccc(N2C(=O)CSC23CCN(C(=O)c2ccccc2Br)CC3)cc1	35µM*
CSc1ccc(C2c3[nH]c4ccccc4c3CCN2C(=O)CCc2ccccc2)cc1 (stereo not drawn)	i
O=C1NC2(CCCN(C(=O)Cc3ccccc3)C2)Oc2ccccc21 (stereo not drawn)	i
CCCCCC1=CCC/C1=N\NC(=O)c1cccnc1	i
COc1ccc(-c2cc(N3CCC(NC(=O)c4cccc(C#N)c4)C3)n[nH]2)cc1 (stereo not drawn)	i
Cc1cccc(C)c1-c1nc(C(=O)NCc2ccc3c(c2)OCO3)n2ccccc12	28µM*
COc1ccc(C(=O)N2CCC3(CC2)CC(=O)N(c2ccccc2)c2ccccc2O3)cc1	i
Cc1ccc(-c2nc(C3CC(=O)N(c4ccc(F)cc4)C3)no2)cc1C (stereo not drawn)	i
Clc1cccc(CNCCCn2ccnc2)c1	i
Cn1c(Cl)nc2c1c(=O)n(Cc1ccc(Cl)cc1)c(=O)n2C	i
O=C(NCCCn1ccnc1)c1cccc(Br)c1	i
COc1cccc(Nc2nc(-c3cc4cc(Br)ccc4oc3=O)cs2)c1	i
O=C(Nc1cccc(C(=O)O)c1O)c1ccco1	i
CNC(=O)c1cccc(-c2cnc(Nc3cccc(F)c3)c3c2CCO3)c1	32µM*
C[C@H](O)c1onc(-c2ccc(F)cc2)c1C(=O)NC1CC1	i
SMILES	KDM5B inh
Cn1c(=O)c2c(ncn2CCC(=O)Nc2cc(Cl)cc(Cl)c2)n(C)c1=O	i
Cc1oc(-c2ccccc2)nc1C(=O)NCCN1CCOCC1	i
CC(Sc1cc(Cl)ccc1Cl)C(=O)NC(C)(C)C (stereo not drawn)	i
O=C(COc1ncnc2c(Cl)cc(Cl)cc12)Nc1ccc(F)c(Cl)c1	i
CCc1cccc(NC(=O)N2CCC(OC3CCN(Cc4ccccc4)CC3)CC2)c1	i
O=C(CCNc1c(-c2ccc(F)cc2)nc2cnccn12)NC1CCCC1	28µM*
CC(C)(C)C(=O)Nc1cccc(C(=O)Oc2ccccc2C#N)c1	i
O=C(NCc1ccccc1)c1ccc2c(c1)OCCN(CCC(F)(F)F)C2	i
CCOC(=O)c1c(C)[nH]c(C(=O)Nc2cccc(S(=O)(=O)N(C)C)c2)c1C	i
COc1ccc(-c2cnc3[nH]cc(CC(=O)NCCc4ccccn4)c3c2)cc1	35µM*
O=C(c1cnccn1)N1C[C@@H]2OCC(=O)N(Cc3ccccc3)[C@@H]2C1	i
CN(Cc1ccco1)C(=O)c1ccc(-n2cnnn2)cc1	i
Cn1cnc(C(=O)O)c1	i
O=c1c2c3c(nn2ccn1Cc1cc(F)cc(F)c1)CCCC3	i
CS(=O)(=O)N1CCC(OC2CCN(C(=O)Nc3ccccc3F)CC2)CC1	i
CN(C)CCN(C)C(=O)c1ccc2c(c1)NC(C)(CCCCc1ccccc1)CO2 (stereo not drawn)	i
COc1ncc(-c2nccc3c(=O)cc(N4CCN(C)CC4)oc23)cn1	35µM*
O=C1CC2(CCN(S(=O)(=O)c3cccs3)CC2)Oc2ccccc21	18µM*
CSc1ccccc1NC(=O)/C(=C/c1ccco1)c1ccccc1	i
CCn1c(CO)nnc1C1CC(NC(=O)NCCc2ccccc2F)C1 (stereo not drawn)	i
COc1cccc(C(O)c2nc(C(=O)NCc3ccco3)c(C)o2)c1 (stereo not drawn)	i
O=C(Nc1ccon1)c1sc2cccc(Cl)c2c1Cl	i
CCCn1c(=O)[nH]c(=O)c2c1nc(-c1cccc(OC)c1OC)n2CCN1CCOCC1	i
Cn1nnnc1SCC(=O)N1N=C(c2cc3ccccc3o2)CC1c1ccco1 (stereo not drawn)	i
Cc1cccc(CNC(=O)c2cc3c(N(C)Cc4ccccc4)nc(C)cn3n2)c1	25µM*
SMILES	KDM5B inh
COCCNC(=O)c1noc(-c2ccccc2F)n1	i
COCCN(CC1CCN(Cc2ccccc2OC)CC1)C(=O)c1n[nH]c2c1CCC2	i
CN1CCCC1CCNc1nccc(-c2cnn(-c3ccc(F)cc3)c2)n1 (stereo not drawn)	28µM*
CCOC(=O)/C(C#N)=C/c1ccc(OCc2ccc(Cl)cc2Cl)cc1	i
COc1ccc(NC(=O)N(Cc2nnc3n2CCCCC3)c2ccc3c(c2)OCO3)cc1	i
O=C(/C=C/c1cccc(F)c1)Nc1ccc(Cl)c(C(F)(F)F)c1	i
COc1cccc(C(=O)Nc2cnc3ccccc3c2)c1	i
Cc1ccc(-c2cc3c(=O)n(CCNC(=O)c4ccc(F)cc4)ccn3n2)c(C)c1	i
CCn1nc(C(=O)OC/C(O)=C(\C#N)c2nc3ccccc3[nH]2)c2ccccc2c1=O	i
CCN1CC(CN(C)C(=O)c2nn(Cc3ccccc3)c(=O)c3ccccc23)Oc2ccccc21 (stereo not drawn)	i
COC(=O)CN1CCN(c2nc3c(c(=O)[nH]c(=O)n3C)n2Cc2ccc(F)cc2)CC1	i
CCc1ccc(-c2nn(-c3ccccc3)cc2/C=N/O)cc1	i
Cc1ccc(C)c(NC(=O)COC(=O)c2nc(-c3ccccc3)oc2C)c1	i
COC(=O)c1c(NC(=O)C2CCCCC2)sc(C(=O)N(C)C)c1C	i
Cn1nccc1C(O)c1cc2n(n1)CCN(C/C=C/c1ccccc1)C2 (stereo not drawn)	32µM*
COc1ccc(CN(Cc2ccc(OC)cc2)[C@@H]2CO[C@H](CNC(=O)CC(C)(C)C)[C@H]2O)cc1	i
Cc1ccc(-c2noc([C@@H]3CCCN3C(=O)CCCc3ccccc3)n2)cc1	i
CN1CCCC2(CCN(C(=O)CCCOc3ccccc3)C2)C1=O (stereo not drawn)	i
N#Cc1ccccc1CSc1nnc(N2CCCCC2)n1-c1ccccc1	i
CCn1ccnc1CN(C)c1nccc(-c2ccc(C)nc2C)n1	22µM*
C=CCNc1nc(C(=O)OC(C)C(=O)Nc2ccc(F)cc2Cl)cs1 (stereo not drawn)	i
CCC(=O)Nc1ccc(C2(C(=O)N3CCC(N4CCCCC4)CC3)CCCCC2)cc1	i
